Measured values: PubChem BioAssay (Tox21)
Where “and” joins values, the source holds several entries; their conditions need not be identical. Identical values can stand only once. Inconclusive results are not listed. A structure can be active in one record and inactive in another. Calls of active or inactive are those of the source. Unless noted, calls follow the shape of the dose curve; as a rule, active = well fitted curve in the direction sought with a large enough effect in the repeat runs; inconclusive = weak or mixed curves; inactive = no such curve, though single readings can be large; an effect the other way counts as inactive or inconclusive.

Key:
[1] = qHTS assay to identify small molecule agonists of the constitutive androstane receptor (CAR) signaling pathway - cell viability counter screen (AID 1224836); also: nearly all actives have a fitted effect of over 45% in size
How it was run: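 Using CellTiter-Fluor, viability of HepG2 cells harbouring hCAR and CYP2B6-2.2kb was measured following 23 h incubation with a 15-concentration compound series plus PK11195 (0.75 uM final).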

[2] = qHTS assay to identify small molecule antagonists of the constitutive androstane receptor (CAR) signaling pathway - cell viability counter screen (AID 1224837); also: nearly all actives have a fitted effect of over 45% in size
How it was run: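 HepG2 cells stably carrying hCAR and CYP2B6-2.2kb reporter, stimulated with 50 nM CITCO and compounds at 15 concentrations for 23 h at 37 C. Viability measured by CellTiter-Fluor fluorescence.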

[3] = molecular target: Nuclear receptor subfamily 1 group I member 3 (Homo sapiens) (UniProt Q14994); assay: qHTS assay to identify small molecule antagonists of the constitutive androstane receptor (CAR) signaling pathway (AID 1224838); also: nearly all actives have a fitted effect of over 40% in size; also: potency is read from the fitted curve at half-maximal effect
How it was run: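 HepG2 cells stably carrying hCAR and a CYP2B6-2.2kb luciferase reporter, seeded 4 hrs before compound (15 concentrations). Stimulated with 50 nM CITCO for 24 hr at 37 C. ONE-Glo luminescence read after 30 min at room temperature.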

[4] = molecular target: Nuclear receptor subfamily 1 group I member 3 (Homo sapiens) (UniProt Q14994); assay: qHTS assay to identify small molecule agonists of the constitutive androstane receptor (CAR) signaling pathway (AID 1224839); also: nearly all actives have a fitted effect of over 15% in size; also: potency is read from the fitted curve at half-maximal effect
How it was run: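 Double-stable HepG2 cells (hCAR, CYP2B6-2.2kb) seeded 4 h before compound addition. Exposure 24 h with 0.75 uM PK11195 final. Luciferase detected by ONE-Glo.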

[5] = molecular target: Thyrotropin receptor (Homo sapiens) (UniProt P16473); assay: qHTS assay to identify small molecule agonists of the thyroid stimulating hormone receptor (TSHR) signaling pathway (AID 1224843; calls by dose curve; also: nearly all actives have a fitted effect of over 45% in size)
How it was run: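 TSHR-expressing HEK293 cells (800 per well) were exposed to compounds for 30 min at room temperature. cAMP was then detected by HTRF competition with cAMP-d2 and anti-cAMP cryptate, read after 1 h at room temperature. Fifteen concentrations, triplicate.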

[6] = qHTS assay to identify small molecule agonists of the hypoxia (HIF-1) signaling pathway - cell viability counter screen (AID 1224844; calls by dose curve; also: nearly all actives have a fitted effect of over 50% in size; also: potency is read from the fitted curve at half-maximal effect)
How it was run: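 HRE-bla ME-180 cells, 2,000/well in 0.5% dialyzed FBS medium, treated 17 h at 37C with compounds. Viability read in the same wells as the bla reporter, by CellTiter-Glo luminescence after 30 min at room temperature.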

[7] = qHTS assay to identify small molecule agonists of H2AX - cell viability counter screen (AID 1224847; calls by dose curve; also: nearly all actives have a fitted effect of over 30% in size; also: potency is read from the fitted curve at half-maximal effect; as to activity change, negative = cytotoxicity: top concentration of the series differs between compounds)
How it was run: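 Quantitative HTS viability measurement: CHO-K1 wild-type cells in serum (10% FBS) medium, short 3 hr drug exposure at 37C with 0.76% DMSO, CellTiter-Glo luminescent detection.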

[8] = qHTS RealTime-Glo MT Cell Viability Assay in HEK293 cells - 32 hour (AID 1224868); also: nearly all actives have a fitted effect of over 50% in size; also: potency is read from the fitted curve at half-maximal effect; as to activity change, negative = cytotoxic: top concentration of the series differs between compounds
How it was run: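 Reads taken at 0, 8, 16, 24, 32 and 40 h from the same wells. HEK293 cells (600/well) carried RealTime-Glo reagents from seeding, with compound added after a 5 h settle at 37 C.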

[9] = A CellTox Green Cytotoxicity Assay to monitor cytotoxicity in HEK293 cells - 0 hour (AID 1224869); also: nearly all actives have a fitted effect of over 50% in size; also: potency is read from the fitted curve at half-maximal effect
How it was run: (§1)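 HEK293 cells, 600/well, were preincubated 5 hours and then exposed to compounds at 37 C for up to 40 hours. A cell-impermeant cyanine dye staining dead-cell DNA was read by fluorescence at 0, 8, 16, 24, 32 and 40 h time points.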

[10] = qHTS RealTime-Glo MT Cell Viability Assay in HepG2 cells - 40 hour (AID 1224870); also: nearly all actives have a fitted effect of over 50% in size; also: potency is read from the fitted curve at half-maximal effect
How it was run: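 HepG2 cells mixed with RealTime-Glo MT reagents (NanoLuc plus cell-permeant prosubstrate) were seeded at 600 cells/well, incubated 5 h at 37 C/5% CO2, then pinned with compounds in DMSO; nonlytic luminescence tracked viability during 40 h treatment.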

[11] = A CellTox Green Cytotoxicity Assay to monitor cytotoxicity in HEK293 cells - 40 hour (AID 1224871); also: nearly all actives have a fitted effect of over 45% in size; also: potency is read from the fitted curve at half-maximal effect
How it was run: as §1

[12] = molecular target: Luciferin 4-monooxygenase (Photinus pyralis) (UniProt P08659); assay: qHTS assay to identify small molecule inhibitors of firefly luciferase (AID 1224835); also: nearly all actives have a fitted effect of over 25% in size; also: potency is read from the fitted curve at half-maximal effect
How it was run: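 Quantitative HTS format; KM concentrations of both substrates. Purified P. pyralis FLuc activity quantified from luminescence images.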

[13] = qHTS assay to identify small molecule agonists of H2AX (AID 1224845; active = well fitted activation curve with a large enough effect in the signal ratio in the repeat runs, not every such curve was filed as active; the % refers to the signal ratio)
How it was run: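 Wild-type CHO-K1 cells plated overnight, then exposed 3 hr at 37C to compounds at 15 concentrations (0.76% DMSO). Lysed, then HTRF anti-pH2AX(S139)-cryptate/anti-H2AX-d2 detection after 24 hr at room temperature; emissions 665 and 620 nm.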

[14] = qHTS RealTime-Glo MT Cell Viability Assay in HepG2 cells - 24 hour (AID 1224867); also: nearly all actives have a fitted effect of over 50% in size
How it was run: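 HepG2 suspension premixed with RealTime-Glo reagents is plated at 600 cells per well and left 5 h at 37 C/5% CO2. Compounds in DMSO then go in, and bioluminescence reflecting viable cell number is recorded over 40 h.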

[15] = qHTS assay to identify small molecule antagonists of the estrogen related receptor signaling pathway with the pleiotropic PPARgamma coactivator (PGC) from Tox21 10K library - cell viability counter screen (AID 1224840; active = well fitted cell-killing curve with a large enough effect in the repeat runs, not every such curve was filed as active; also: nearly all actives have a fitted effect of over 40% in size; also: potency is read from the fitted curve at half-maximal effect)
How it was run: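 PGC/ERR cells (2,000/well) plated 6 h, then compound-treated for 17.5 h at 37 C. Viability measured by CellTiter-Fluor fluorescence after 30 min at 37 C, multiplexed with the pathway assay.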

[16] = qHTS assay to identify small molecule agonists of the estrogen related receptor (ERR) signaling pathway from Tox21 library (AID 1224849; calls by dose curve; also: nearly all actives have a fitted effect of over 15% in size); settings: ERR reporter cell line, ONE-Glo luciferase, 18 h
How it was run: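 ERR reporter cells (NTP line) pre-incubated 6 hours at 37 C, then exposed to compounds for 18 hours at 37 C. ONE-Glo luciferase luminescence was read after 30 minutes at room temperature.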

[17] = qHTS assay to identify small molecule agonists of the estrogen related receptor signaling pathway with the pleiotropic PPARgamma coactivator (PGC) from Tox21 10K library (AID 1224842); also: nearly all actives have a fitted effect of over 15% in size
How it was run: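 PGC/ERR reporter cells (NTP line) were seeded 2,000 per well, rested 6 h at 37 C/5% CO2, then pin-dosed with compounds in DMSO for 18 h at 37 C; luciferase read by One-Glo luminescence after 30 min at room temperature.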

[18] = qHTS assay to identify small molecule agonists of the hypoxia (HIF-1) signaling pathway (AID 1224846; active = well fitted activation curve with a large enough effect in the signal ratio in the repeat runs, not every such curve was filed as active; the % refers to the signal ratio)
How it was run: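 HRE-bla ME-180 beta-lactamase reporter cells in medium with 0.5% dialyzed FBS, pre-incubated 5 h then exposed to compounds 17 h at 37C, 5% CO2; reporter induction read with CCF4-AM FRET substrate.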
% is scaled to controls: 0 for no effect and ±100 for the full control effect.

Sequence of Luciferin 4-monooxygenase (Photinus pyralis) (P08659 whole entry, looked up): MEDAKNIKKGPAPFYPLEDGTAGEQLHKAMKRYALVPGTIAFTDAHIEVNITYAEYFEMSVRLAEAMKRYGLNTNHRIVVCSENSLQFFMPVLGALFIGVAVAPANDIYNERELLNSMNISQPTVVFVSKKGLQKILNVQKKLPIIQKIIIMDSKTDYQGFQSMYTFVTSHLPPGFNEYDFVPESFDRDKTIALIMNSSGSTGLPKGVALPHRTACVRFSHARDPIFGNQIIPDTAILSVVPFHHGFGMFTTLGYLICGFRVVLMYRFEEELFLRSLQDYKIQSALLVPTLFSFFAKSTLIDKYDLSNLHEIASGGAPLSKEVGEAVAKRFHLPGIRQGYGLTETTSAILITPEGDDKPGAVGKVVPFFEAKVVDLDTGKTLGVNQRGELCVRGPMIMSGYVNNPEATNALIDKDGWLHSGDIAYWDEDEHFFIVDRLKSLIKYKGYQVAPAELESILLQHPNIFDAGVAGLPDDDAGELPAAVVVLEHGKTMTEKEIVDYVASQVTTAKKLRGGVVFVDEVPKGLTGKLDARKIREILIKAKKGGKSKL
Sequence of Thyrotropin receptor (Homo sapiens) (P16473 whole entry, looked up): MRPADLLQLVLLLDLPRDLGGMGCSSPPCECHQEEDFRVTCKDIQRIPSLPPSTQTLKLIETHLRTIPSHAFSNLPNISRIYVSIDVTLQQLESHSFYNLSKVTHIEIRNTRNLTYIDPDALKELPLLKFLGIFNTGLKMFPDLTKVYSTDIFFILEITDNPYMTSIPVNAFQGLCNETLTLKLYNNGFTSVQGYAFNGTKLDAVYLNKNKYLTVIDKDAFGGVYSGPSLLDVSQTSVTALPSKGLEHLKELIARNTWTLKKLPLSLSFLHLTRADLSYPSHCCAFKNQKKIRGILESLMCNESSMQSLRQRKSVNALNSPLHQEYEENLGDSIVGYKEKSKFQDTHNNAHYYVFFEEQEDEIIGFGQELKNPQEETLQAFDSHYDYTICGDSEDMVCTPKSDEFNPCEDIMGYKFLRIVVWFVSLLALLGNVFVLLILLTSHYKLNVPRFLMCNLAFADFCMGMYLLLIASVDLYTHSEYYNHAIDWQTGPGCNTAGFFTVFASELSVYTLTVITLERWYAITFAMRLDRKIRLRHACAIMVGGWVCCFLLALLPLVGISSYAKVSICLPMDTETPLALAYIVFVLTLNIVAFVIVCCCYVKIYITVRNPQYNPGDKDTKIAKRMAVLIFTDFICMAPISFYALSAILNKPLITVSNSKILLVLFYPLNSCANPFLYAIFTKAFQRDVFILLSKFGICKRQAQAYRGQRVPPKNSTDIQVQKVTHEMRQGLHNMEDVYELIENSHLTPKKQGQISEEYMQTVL
Sequence of Nuclear receptor subfamily 1 group I member 3 (Homo sapiens) (Q14994 whole entry, looked up): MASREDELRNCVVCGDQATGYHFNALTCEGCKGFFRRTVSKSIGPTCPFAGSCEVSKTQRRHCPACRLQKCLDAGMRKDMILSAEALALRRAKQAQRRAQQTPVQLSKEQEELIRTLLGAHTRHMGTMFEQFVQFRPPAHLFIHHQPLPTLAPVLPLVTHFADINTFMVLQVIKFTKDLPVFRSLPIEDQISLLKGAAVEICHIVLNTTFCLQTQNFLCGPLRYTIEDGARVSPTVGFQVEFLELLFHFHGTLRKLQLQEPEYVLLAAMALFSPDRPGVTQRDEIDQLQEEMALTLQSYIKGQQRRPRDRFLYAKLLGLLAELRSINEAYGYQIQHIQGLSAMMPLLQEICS

CC(C)c1c(C(=O)Nc2ccccc2)c(-c2ccccc2)c(-c2ccc(F)cc2)n1CC[C@@H](O)C[C@@H](O)CC(=O)O
inactive: Potency [1] | Potency [2] | Potency [3] | Potency [4] | Potency [5] | Potency [6] | Potency [7] | Potency [8] | Potency [9] | Potency [10] | Potency [11]

CC12CCC(CC1)C(C)(C)O2
inactive: Potency [12] | Potency [1] | Potency [2] | Potency [5] | Potency [6] | Potency [13] | Potency [7] | Potency [14] | Potency [8] | Potency [9] | Potency [10] | Potency [11]

CN[C@H]1CC[C@@H](c2ccc(Cl)c(Cl)c2)c2ccccc21
inactive: Potency [12] | Potency [1] | Potency [2] | Potency [3] | Potency [4] | Potency [6] | activity change, positive = activation ([16]; at 42.5 µM (top of the series)) -39% | Potency [9]
active: Potency [15] 26.6 µM | Potency [7] 49.2 µM | Potency [8] 23.9 µM | Potency [10] 23.9 µM

CCCCCCCC(=O)OCC(COC(=O)CCCCCCC)OC(=O)CCCCCCC
inactive: Potency [12] | Potency [1] | Potency [2] | Potency [5] | Potency [6] | Potency [13] | Potency [7] | Potency [14] | Potency [8] | Potency [9] | Potency [10] | Potency [11]

CC(O)(P(=O)(O)O)P(=O)(O)O
inactive: Potency [12] | Potency [1] | Potency [2] | Potency [5] | Potency [6] | Potency [13] | Potency [7] | Potency [14] | Potency [8] | Potency [9] | Potency [10] | Potency [11]

O=c1[nH]cc(F)c(=O)[nH]1
10.1 µM (active) and inactive: Potency [6]
41.5 µM (active) and inactive: Potency [12]
inactive: Potency [5] | Potency [13] | Potency [7] | Potency [8] | Potency [9] | Potency [10]
50.8 µM (active) and inactive: Potency [11]

C/C=C/C=C/C(=O)O
inactive: Potency [1] | Potency [2] | Potency [3] | Potency [4] | Potency [5] | Potency [6] | Potency [13] | Potency [7] | Potency [8] | Potency [9] | Potency [10] | Potency [11]

CCOc1ccc(NC(C)=O)cc1
inactive and 24.5 µM (active): Potency [8]
inactive: Potency [12] | Potency [1] | Potency [2] | Potency [17] | Potency [5] | Potency [6] | Potency [13] | outcome [18] | Potency [7] | activity change, positive = activation ([16]; at 42.5 µM (top of the series)) 9.79% | activity change, positive = activation ([16]; at 92.4 µM (top of the series)) 9.07% and -21.8% | Potency [9] | Potency [10] | Potency [11]

Nc1ccc(S(N)(=O)=O)cc1
27.4 µM (active) and inactive: Potency [3]
inactive: Potency [1] | Potency [2] | Potency [4] | Potency [15] | Potency [5] | Potency [6] | Potency [13] | outcome [18] | Potency [7] | Potency [14] | Potency [8] | Potency [9] | Potency [10] | Potency [11]

Nc1ccc2c(c1)CN1C(=O)c3ccccc3C1=N2
inactive: activity, negative = inhibition [3] -44.6% [at 19 µM] | activation [5] -0.704% [at 19 µM] | activity change, negative = cytotoxicity [14] -3.47% [at 15.8 µM] | activity change, negative = cytotoxic [10] 1.05% [at 15.8 µM]
active: Potency [12] 213 nM | Potency [4] 0.184 µM | Potency [7] 17 µM | Potency [8] 4.65 µM | Potency [9] 11.7 µM | Potency [11] 10.4 µM

Cc1cn([C@H]2C=C[C@@H](CO)O2)c(=O)[nH]c1=O
inactive: Potency [12] | Potency [1] | Potency [2] | Potency [3] | Potency [4] | Potency [5] | Potency [6] | Potency [7] | Potency [14] | Potency [8] | Potency [9] | Potency [10] | Potency [11]

O=C1c2c(O)cccc2Cc2cccc(O)c21
inactive: Potency [12] | Potency [1] | Potency [2] | Potency [5] | Potency [6] | Potency [13] | Potency [7] | Potency [8] | Potency [9] | Potency [10] | Potency [11]

CN1CCC[C@H]1c1cccnc1
inactive: Potency [12] | Potency [1] | Potency [2] | Potency [3] | Potency [6] | Potency [13] | Potency [7] | Potency [14] | Potency [8] | Potency [9] | Potency [10] | Potency [11]

CN(C)C(=O)Nc1ccc(Cl)c(Cl)c1
inactive: Potency [12] | Potency [1] | Potency [2] | Potency [3] | Potency [17] | Potency [5] | Potency [6] | Potency [13] | Potency [7] | activity change, positive = activation ([16]; at 42.5 µM (top of the series)) -0.767% | activity change, positive = activation ([16]; at 92.4 µM (top of the series)) -14.1% and -8.37% | Potency [14] | Potency [8] | Potency [9] | Potency [10] | Potency [11]

NS(=O)(=O)O
inactive: Potency [12] | Potency [1] | Potency [2] | Potency [3] | Potency [15] | Potency [6] | Potency [13] | Potency [7] | Potency [14] | Potency [8] | Potency [9] | Potency [10] | Potency [11]

CC(=O)CC(c1ccccc1)c1c(O)c2ccccc2oc1=O (stereo not drawn)
inactive: Potency [1] | Potency [2] | Potency [15] | Potency [6] | Potency [13] | Potency [7] | Potency [14] | Potency [8] | Potency [9] | Potency [10] | Potency [11]

O=C1NC(=O)C(c2ccccc2)(c2ccccc2)N1
inactive: Potency [12] | Potency [1] | Potency [2] | Potency [3] | Potency [4] | Potency [5] | Potency [6] | Potency [13] | Potency [7] | Potency [8] | Potency [9] | Potency [10]
inactive and 16.9 µM (active): Potency [11]

COc1ccc(CN(CCN(C)C)c2ccccn2)cc1
inactive: Potency [12] | Potency [1] | Potency [2] | Potency [13] | Potency [7] | Potency [9] | Potency [11]

Nc1ccc([N+](=O)[O-])cc1O
inactive: Potency [3] | Potency [6] | outcome [18] | Potency [7] | Potency [8] | Potency [9] | Potency [10] | Potency [11]

CC1(C)S[C@@H]2[C@H](NC(=O)[C@H](N)c3ccccc3)C(=O)N2[C@H]1C(=O)O
inactive: Potency [12] | Potency [1] | Potency [2] | Potency [5] | Potency [6] | Potency [13] | Potency [7] | Potency [9] | Potency [11]
